The source of these data is the supplement of paper PMC12282887.

SMILES strings stand for the structures. ± gives the standard deviation of the averaged measurements.

The test system of the assay is E. coli BW25113 marRABp lux reporter. Put plainly: promoter activity interaction Z-score (Lux/OD deviation from empty-vector control); higher = stronger promoter induction by the compound. Here is the method: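 E. coli BW25113 (wild type or ΔmarA/ΔsoxS/Δrob) carrying pTU175 luxCDABE promoter reporters was grown in LB in 384-well plates at 37°C with each of 94 compounds at 4 two-fold concentrations, in biological duplicates. Luminescence and OD600 were read every 30 min for 12 h and integrated as AUC over 8 h (0-8 h WT, 1-9 h mutants). Lux AUC was divided by OD AUC; the interaction score is the residual of a Huber robust fit of each promoter against the empty-vector control, then Z-transformed per promoter.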

As to `c1ccc2[nH]ccc2c1` [Indole], the “promoter activity interaction Z-score” value reads like this: (14.6 µg/ml, genetic background: wild type) 0.304 ± 0.29; (14.6 µg/ml, genetic background: ΔmarA) 0.3765 ± 0.00083; (14.6 µg/ml, genetic background: Δrob) 0.103 ± 0.22; (14.6 µg/ml, genetic background: ΔsoxS) 0.259 ± 0.025; (29.3 µg/ml, genetic background: wild type) 0.16 ± 0.016; (29.3 µg/ml, genetic background: ΔmarA) 0.41 ± 0.022. The “promoter activity interaction Z-score” value runs as follows: (29.3 µg/ml, genetic background: Δrob) 0.118 ± 0.27; (29.3 µg/ml, genetic background: ΔsoxS) 0.258 ± 0.2; (58.6 µg/ml, genetic background: wild type) 0.085 ± 0.049; (58.6 µg/ml, genetic background: ΔmarA) -0.158 ± 0.041; (58.6 µg/ml, genetic background: Δrob) -0.0769 ± 0.035; (58.6 µg/ml, genetic background: ΔsoxS) -0.0326 ± 0.017. Besides, the “promoter activity interaction Z-score” value reads like this: (117.2 µg/ml, genetic background: wild type) 0.965 ± 0.34; (117.2 µg/ml, genetic background: ΔmarA) 0.558 ± 0.15; (117.2 µg/ml, genetic background: Δrob) 0.0948 ± 0.28; (117.2 µg/ml, genetic background: ΔsoxS) 0.629 ± 0.47.

For `O=C(/C=C/C=C/c1ccc2c(c1)OCO2)N1CCCCC1` [Piperine], the “promoter activity interaction Z-score” value (17.8 µg/ml, genetic background: wild type) is -0.274 ± 0.019; the “promoter activity interaction Z-score” value (17.8 µg/ml, genetic background: ΔmarA) is -0.301 ± 0.051; the “promoter activity interaction Z-score” value (17.8 µg/ml, genetic background: Δrob) is -0.434 ± 0.098; the “promoter activity interaction Z-score” value (17.8 µg/ml, genetic background: ΔsoxS) is -0.317 ± 0.29; the “promoter activity interaction Z-score” value (35.7 µg/ml, genetic background: wild type) is -0.476 ± 0.17; the “promoter activity interaction Z-score” value (35.7 µg/ml, genetic background: ΔmarA) was -0.752 ± 0.41. Also, the “promoter activity interaction Z-score” value by setting is: (35.7 µg/ml, genetic background: Δrob) -0.43 ± 0.21; (35.7 µg/ml, genetic background: ΔsoxS) -0.378 ± 0.24; (71.3 µg/ml, genetic background: wild type) -0.335 ± 0.037; (71.3 µg/ml, genetic background: ΔmarA) -0.48 ± 0.25; (71.3 µg/ml, genetic background: Δrob) -0.399 ± 0.2; (71.3 µg/ml, genetic background: ΔsoxS) -0.463 ± 0.46. Further, the “promoter activity interaction Z-score” value runs as follows: (142.7 µg/ml, genetic background: wild type) -0.425 ± 0.28; (142.7 µg/ml, genetic background: ΔmarA) -0.375 ± 0.13; (142.7 µg/ml, genetic background: Δrob) -0.33 ± 0.27; (142.7 µg/ml, genetic background: ΔsoxS) -0.0869 ± 0.48.
